Active and inactive are the calls of the source. Rule for the calls: active = hit-call score of the fitted dose curve at least 0.9, where 1 is the maximum; inactive = score below 0.9.

Chain of Hepatocyte nuclear factor 6 (Homo sapiens) (Q9UBC0 whole entry, looked up, the tested form may be a part): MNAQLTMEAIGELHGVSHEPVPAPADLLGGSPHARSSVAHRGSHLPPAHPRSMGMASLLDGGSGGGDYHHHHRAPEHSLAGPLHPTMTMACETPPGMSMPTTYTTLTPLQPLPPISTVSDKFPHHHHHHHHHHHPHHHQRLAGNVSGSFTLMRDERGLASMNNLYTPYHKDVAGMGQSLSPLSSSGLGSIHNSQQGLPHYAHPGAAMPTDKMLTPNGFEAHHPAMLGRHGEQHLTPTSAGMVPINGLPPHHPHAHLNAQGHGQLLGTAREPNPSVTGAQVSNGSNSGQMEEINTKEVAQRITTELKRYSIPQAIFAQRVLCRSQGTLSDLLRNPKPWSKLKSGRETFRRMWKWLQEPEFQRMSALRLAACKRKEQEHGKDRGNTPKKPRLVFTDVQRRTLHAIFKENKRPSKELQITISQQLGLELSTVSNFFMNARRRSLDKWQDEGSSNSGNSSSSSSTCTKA

One test deals with Hypoxia-inducible factor 1-alpha (Homo sapiens) (UniProt Q16665). Briefly: ATG_HIF1a_CIS: Attagene CIS-FACTORIAL HepG2 Assay for human Hypoxia Inducible Factor 1 (HIF1A) (AID 2282951). The following applies: HepG2 Attagene cis-factorial HIF1a reporter transcription; actives raise or lower the signal. The method, boiled down: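 RT-PCR/capillary electrophoresis fluorescence readout of reporter transcripts from endogenous-TF-driven cis elements in transfected HepG2 cells, 24 h exposure; activity fitted in both directions against DMSO controls.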
Chain of Hypoxia-inducible factor 1-alpha (Homo sapiens) (Q16665 whole entry, looked up): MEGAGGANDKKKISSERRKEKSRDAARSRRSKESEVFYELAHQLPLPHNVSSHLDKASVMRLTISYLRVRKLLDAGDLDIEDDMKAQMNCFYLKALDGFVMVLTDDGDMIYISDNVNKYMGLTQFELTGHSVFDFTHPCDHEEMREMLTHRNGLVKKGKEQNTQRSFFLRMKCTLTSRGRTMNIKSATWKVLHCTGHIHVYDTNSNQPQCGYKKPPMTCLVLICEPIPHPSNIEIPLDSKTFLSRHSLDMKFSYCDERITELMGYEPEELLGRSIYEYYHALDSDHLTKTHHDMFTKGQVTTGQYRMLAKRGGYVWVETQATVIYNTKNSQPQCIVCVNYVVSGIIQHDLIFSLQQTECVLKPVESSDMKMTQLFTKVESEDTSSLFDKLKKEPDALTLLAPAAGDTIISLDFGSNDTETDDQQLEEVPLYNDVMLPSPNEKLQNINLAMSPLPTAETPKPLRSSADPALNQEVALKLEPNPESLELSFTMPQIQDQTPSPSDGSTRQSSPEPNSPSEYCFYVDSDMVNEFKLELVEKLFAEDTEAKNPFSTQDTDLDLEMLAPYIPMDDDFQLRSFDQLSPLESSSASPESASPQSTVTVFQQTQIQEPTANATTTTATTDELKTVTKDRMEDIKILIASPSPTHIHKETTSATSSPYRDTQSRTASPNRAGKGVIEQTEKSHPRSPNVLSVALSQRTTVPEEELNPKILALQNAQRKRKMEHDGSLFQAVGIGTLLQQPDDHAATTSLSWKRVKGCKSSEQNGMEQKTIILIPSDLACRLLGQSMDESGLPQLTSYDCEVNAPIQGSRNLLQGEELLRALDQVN
For `C=CCCCCCCCCCCCC`, the outcome was inactive.

On to `COC(=O)CCCC(=O)OC`, for which the compound was classed as inactive.

On to `CC(C)c1cccc(C(C)C)c1`, for which the outcome was inactive.

Turning to `CC(=O)OC1CC(C)OC(C)O1` (centres undefined), the result was inactive.

`CC(=O)O`: the outcome was inactive.

On to `CCOCCOCCO`, for which the result was inactive.

In the case of `Cc1ccc(C(C)(C)C)c(O)c1`, the call was inactive.

What is called AC50 is the midpoint of the concentration-response curve, whichever way the signal moves. In the case of `O=Cc1ccccc1C=O`, the AC50 is 26.2 µM (active).

`CC1=C(C)S(=O)(=O)CCS1(=O)=O`: the call was inactive.

For `C=CCc1ccc(OC)c(OC)c1`, the AC50 was 0.0538 µM (active).

As to `Cc1c(C)c2c(c(C)c1O)CCC(C)(COc1ccc(CC3SC(=O)NC3=O)cc1)O2` (centres undefined), the compound was called inactive.

For `Cc1ccc(-c2cc(C(F)(F)F)nn2-c2ccc(S(N)(=O)=O)cc2)cc1`, the outcome was inactive.

For `CCCCCCC(CCCCCCCCCCC(=O)OCC(COC(C)=O)OC(C)=O)OC(C)=O` (centres undefined), the call was inactive.

Regarding `CS(=O)(=O)c1ccc([C@@H](C[C@H]2CCC(=O)C2)C(=O)Nc2cnccn2)cc1Cl`, the outcome was inactive.

Regarding `NCCOCCOCCN`, the compound was called inactive.

Regarding `CN(C)CCCN(C)CCCN(C)C`, the call was inactive.

With `O=C(O)c1cccnc1`, the compound was called inactive.

As to `CCCCC(CC)COP(=O)(OCC(CC)CCCC)OCC(CC)CCCC` (centres undefined), the outcome was inactive.

Turning to `O=C1O[C@H]([C@H](O)CO)C(O)=C1O`, the compound was classed as inactive.

On to `Cc1cc(Cc2ccc(N)c(C)c2)ccc1N`, for which the outcome was inactive.

Take `NC(=Nc1ccccc1)Nc1ccccc1`: the compound was classed as inactive.

Take `O=C(O)c1[nH]n(-c2ccc(S(=O)(=O)O)cc2)c(=O)c1N=Nc1ccc(S(=O)(=O)O)cc1`: the compound was classed as inactive.

On to `C#CC(O)C(CC)CCCC` (centres undefined), for which the compound was called inactive.

For `CC(C)(C)c1ccccc1`, the compound was called inactive.

The target of a further test is Hepatocyte nuclear factor 6 (Homo sapiens) (UniProt Q9UBC0). The experiment in a line: ATG_HNF6_CIS: Attagene CIS-FACTORIAL HepG2 Assay for human Hepatocyte Nuclear Factor 6 (HNF6) (AID 2282952). As to conditions: HepG2 Attagene cis-factorial HNF6 reporter transcription; actives raise or lower the signal. The method, boiled down:
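Using cis-element reporters in HepG2 liver cells, the assay tracks endogenous factor-driven transcription 24 h post-dosing. Signal comes from 6-FAM-labelled, HpaI-digested RT-PCR fragments, with gain or loss scored against DMSO.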
As for `C=CCCCCCCCCCCCC`, the result was inactive.

With `COC(=O)CCCC(=O)OC`, the outcome was inactive.

On to `CC(C)c1cccc(C(C)C)c1`, for which the call was inactive.

Regarding `CC(=O)OC1CC(C)OC(C)O1` (centres undefined), the call was inactive.

As for `CC(C)NCC(O)c1ccc(O)c(O)c1` (centres undefined), the compound was classed as inactive.

For the compound `CC(=O)O`, the compound was classed as inactive.

Take `CCOCCOCCO`: the outcome was inactive.

For the compound `CCc1nc(N)nc(N)c1-c1ccc(Cl)cc1`, the AC50 is 100 µM (active).

For the compound `Cc1ccc(C(C)(C)C)c(O)c1`, the outcome was inactive.

Take `CN(C)CCCN1c2ccccc2Sc2ccc(Cl)cc21`: the AC50 is 20.8 µM (active).

In the case of `O=Cc1ccccc1C=O`, the call was inactive.

With `CC1=C(C)S(=O)(=O)CCS1(=O)=O`, the outcome was inactive.

Take `C=CCc1ccc(OC)c(OC)c1`: the compound was called inactive.

Take `Cc1c(C)c2c(c(C)c1O)CCC(C)(COc1ccc(CC3SC(=O)NC3=O)cc1)O2` (centres undefined): the call was inactive.

On to `Cc1ccc(-c2cc(C(F)(F)F)nn2-c2ccc(S(N)(=O)=O)cc2)cc1`, for which the result was inactive.

Take `CCCCCCC(CCCCCCCCCCC(=O)OCC(COC(C)=O)OC(C)=O)OC(C)=O` (centres undefined): the compound was classed as inactive.

Regarding `CS(=O)(=O)c1ccc([C@@H](C[C@H]2CCC(=O)C2)C(=O)Nc2cnccn2)cc1Cl`, the result was inactive.

Take `CC(=O)[C@@]1(O)CC[C@H]2[C@@H]3CCC4=CC(=O)CC[C@]4(C)[C@H]3CC[C@@]21C`: the result was inactive.

On to `NCCOCCOCCN`, for which the outcome was inactive.

In the case of `Oc1ccc(O)cc1`, the result was inactive.

Consider `CN(C)CCCN(C)CCCN(C)C`, for which the result was inactive.

As to `CCCCC(CC)COP(=O)(OCC(CC)CCCC)OCC(CC)CCCC` (centres undefined), the compound was classed as inactive.

In the case of `O=C1O[C@H]([C@H](O)CO)C(O)=C1O`, the result was inactive.

`Cc1cc(Cc2ccc(N)c(C)c2)ccc1N`: the outcome was inactive.

Consider `NC(=Nc1ccccc1)Nc1ccccc1`, for which the result was inactive.

Take `O=C(O)c1[nH]n(-c2ccc(S(=O)(=O)O)cc2)c(=O)c1N=Nc1ccc(S(=O)(=O)O)cc1`: the call was inactive.

On to `C#CC(O)C(CC)CCCC` (centres undefined), for which the AC50 is 144 µM (active).

Consider `CC(C)(C)c1ccccc1`, for which the compound was called inactive.

In another test the target is Heat shock factor protein 1 (Homo sapiens) (UniProt Q00613). Briefly: ATG_HSE_CIS: Attagene CIS-FACTORIAL HepG2 Assay for human Heat Shock Transcription Factor 1 (HSE) (AID 2282953). As to conditions: HepG2 HSE cis-reporter, Attagene RNA transcription; actives raise or lower the signal. In outline: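 HepG2 cells transfected with cis-promoter reporter units sensing endogenous transcription factor activity; reporter mRNA quantified 24 h post-dose by RT-PCR and capillary electrophoresis of 6-FAM-labelled products. Bidirectional fitting against DMSO.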
Chain of Heat shock factor protein 1 (Homo sapiens) (Q00613 whole entry, looked up): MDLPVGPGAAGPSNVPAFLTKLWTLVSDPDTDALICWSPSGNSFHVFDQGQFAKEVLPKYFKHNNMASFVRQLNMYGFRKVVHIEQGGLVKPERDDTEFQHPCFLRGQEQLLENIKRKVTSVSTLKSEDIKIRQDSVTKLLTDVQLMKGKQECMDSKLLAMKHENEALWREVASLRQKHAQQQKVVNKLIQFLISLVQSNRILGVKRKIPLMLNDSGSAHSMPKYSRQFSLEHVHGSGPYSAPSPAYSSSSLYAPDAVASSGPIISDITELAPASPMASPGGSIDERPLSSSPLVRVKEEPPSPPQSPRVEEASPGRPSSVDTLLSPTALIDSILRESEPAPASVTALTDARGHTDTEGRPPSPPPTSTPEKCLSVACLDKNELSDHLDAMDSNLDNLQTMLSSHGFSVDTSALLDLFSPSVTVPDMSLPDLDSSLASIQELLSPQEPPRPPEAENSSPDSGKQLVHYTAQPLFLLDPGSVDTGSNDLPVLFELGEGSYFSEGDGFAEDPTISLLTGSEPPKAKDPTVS
As to `C=CCCCCCCCCCCCC`, the compound was classed as inactive.

In the case of `COC(=O)CCCC(=O)OC`, the compound was classed as inactive.

With `CC(C)c1cccc(C(C)C)c1`, the result was inactive.

As to `CCOCCOCCO`, the compound was classed as inactive.

`CCc1nc(N)nc(N)c1-c1ccc(Cl)cc1`: the call was inactive.

Regarding `Cc1ccc(C(C)(C)C)c(O)c1`, the outcome was inactive.

With `O=Cc1ccccc1C=O`, the compound was called inactive.

Consider `CC1=C(C)S(=O)(=O)CCS1(=O)=O`, for which the call was inactive.

As to `C=CCc1ccc(OC)c(OC)c1`, the outcome was inactive.

In the case of `Cc1ccc(-c2cc(C(F)(F)F)nn2-c2ccc(S(N)(=O)=O)cc2)cc1`, the result was inactive.

Turning to `CCCCCCC(CCCCCCCCCCC(=O)OCC(COC(C)=O)OC(C)=O)OC(C)=O` (centres undefined), the AC50 is 90.7 µM (active).

For the compound `CC(=O)[C@@]1(O)CC[C@H]2[C@@H]3CCC4=CC(=O)CC[C@]4(C)[C@H]3CC[C@@]21C`, the outcome was inactive.

For `NCCOCCOCCN`, the compound was called inactive.

`Oc1ccc(O)cc1`: the compound was called inactive.

With `CN(C)CCCN(C)CCCN(C)C`, the result was inactive.

Regarding `O=C(O)c1cccnc1`, the outcome was inactive.

For `CCCCC(CC)COP(=O)(OCC(CC)CCCC)OCC(CC)CCCC` (centres undefined), the outcome was inactive.

On to `O=C1O[C@H]([C@H](O)CO)C(O)=C1O`, for which the compound was called inactive.

With `Cc1cc(Cc2ccc(N)c(C)c2)ccc1N`, the call was inactive.

For the compound `NC(=Nc1ccccc1)Nc1ccccc1`, the call was inactive.

Take `O=C(O)c1[nH]n(-c2ccc(S(=O)(=O)O)cc2)c(=O)c1N=Nc1ccc(S(=O)(=O)O)cc1`: the compound was classed as inactive.

With `C#CC(O)C(CC)CCCC` (centres undefined), the call was inactive.

With `CC(C)(C)c1ccccc1`, the compound was classed as inactive.

Test system in a further test: not listed separately
The experiment in a line: ATG_MRE_CIS: Attagene CIS-FACTORIAL HepG2 Assay for human Metal Responsive Element (MRE) (AID 2282954). As to conditions: HepG2 MRE cis-reporter transcription, Attagene multiplex; actives raise or lower the signal. In outline:
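Endogenous MRE-dependent transcription read as reporter mRNA in transiently transfected human HepG2 cells at 24 h. RNA reverse-transcribed, PCR-amplified, labelled and resolved by capillary electrophoresis; gain or loss relative to DMSO.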
Turning to `C=CCCCCCCCCCCCC`, the call was inactive.

Turning to `COC(=O)CCCC(=O)OC`, the compound was called inactive.

As to `CC(C)c1cccc(C(C)C)c1`, the compound was called inactive.

In the case of `CC(=O)OC1CC(C)OC(C)O1` (centres undefined), the compound was called inactive.

As to `CC(C)NCC(O)c1ccc(O)c(O)c1` (centres undefined), the call was inactive.

`CC(=O)O`: the result was inactive.

Regarding `CCOCCOCCO`, the compound was called inactive.

With `CCc1nc(N)nc(N)c1-c1ccc(Cl)cc1`, the AC50 is 100 µM (active).

With `Cc1ccc(C(C)(C)C)c(O)c1`, the AC50 was 145 µM (active).

On to `CN(C)CCCN1c2ccccc2Sc2ccc(Cl)cc21`, for which the concentration at half-maximal activity (AC50) was 15.5 µM (active).

Regarding `O=Cc1ccccc1C=O`, the compound was classed as inactive.

In the case of `CC1=C(C)S(=O)(=O)CCS1(=O)=O`, the compound was classed as inactive.

In the case of `C=CCc1ccc(OC)c(OC)c1`, the outcome was inactive.

Regarding `Cc1c(C)c2c(c(C)c1O)CCC(C)(COc1ccc(CC3SC(=O)NC3=O)cc1)O2` (centres undefined), the AC50 is 17.4 µM (active).

Consider `Cc1ccc(-c2cc(C(F)(F)F)nn2-c2ccc(S(N)(=O)=O)cc2)cc1`, for which the AC50 is 6.28 µM (active).

Turning to `CCCCCCC(CCCCCCCCCCC(=O)OCC(COC(C)=O)OC(C)=O)OC(C)=O` (centres undefined), the compound was called inactive.

As to `CS(=O)(=O)c1ccc([C@@H](C[C@H]2CCC(=O)C2)C(=O)Nc2cnccn2)cc1Cl`, the compound was called inactive.

In the case of `CC(=O)[C@@]1(O)CC[C@H]2[C@@H]3CCC4=CC(=O)CC[C@]4(C)[C@H]3CC[C@@]21C`, the compound was classed as inactive.

As for `NCCOCCOCCN`, the call was inactive.

As to `Oc1ccc(O)cc1`, the compound was called inactive.

Turning to `CN(C)CCCN(C)CCCN(C)C`, the result was inactive.

Regarding `O=C(O)c1cccnc1`, the compound was classed as inactive.

Turning to `CCCCC(CC)COP(=O)(OCC(CC)CCCC)OCC(CC)CCCC` (centres undefined), the compound was called inactive.

With `O=C1O[C@H]([C@H](O)CO)C(O)=C1O`, the call was inactive.

With `Cc1cc(Cc2ccc(N)c(C)c2)ccc1N`, the call was inactive.

Take `NC(=Nc1ccccc1)Nc1ccccc1`: the AC50 was 28 µM (active).

As for `O=C(O)c1[nH]n(-c2ccc(S(=O)(=O)O)cc2)c(=O)c1N=Nc1ccc(S(=O)(=O)O)cc1`, the compound was classed as inactive.

`C#CC(O)C(CC)CCCC` (centres undefined): the outcome was inactive.

For `CC(C)(C)c1ccccc1`, the outcome was inactive.
